Test results as given in PubChem BioAssay.

Assay: basal RPMI8226 mitochondrial membrane potential changes, profiling panel, cell-based, JC-1 fluorescence, 24 h, 100 nL compound (AID 1169); also: test concentration not given here
Details: RPMI8226 myeloma, JC-1 mitochondrial potential fluorescence, higher = more signal

SMILES	z-score
COc1cc(Cc2cc3c(c(-c4ccccc4)n2)[Si](C(C)C)(C(C)C)OC3)cc(OC)c1OC	0.138
COCCOC(=O)N1C(=O)[C@@]2(c3cc(C#CCC(C(=O)OC)C(=O)OC)ccc31)[C@H](C(N)=O)[C@H]1C(=O)O[C@H](c3ccccc3)[C@H](c3ccccc3)N1[C@@H]2c1ccccc1OCCO	-0.79
C[C@@]1([C@@H](NS(=O)(=O)c2cccc3cccnc23)c2ccc(-c3ccccc3)cc2)C[C@H]1C1CCCCC1	0.698
C=C(C(=O)CC[C@@H](OC(=O)c1ccccc1-c1ccccc1C(=O)O)c1ccc(CO)o1)C(C)C	-0.479
CCOC(=O)C1=CCC(c2cccn2C(=O)OC(C)(C)C)N(S(=O)(=O)c2ccc(C)cc2)C1 (centres undefined)	-1.11
O=C1N(Cc2ccccc2)c2ccccc2C[C@@]12N=C(c1ccc(OCCCO)cc1)O[C@H]2c1ccccc1	-1.29
Cc1ccc(S[C@]2(C(=O)NC3CC3)CC(=O)N(C3Cc4ccccc4C3)[C@@H]2c2ccc(CO)cc2I)cc1	-0.502
CCc1cccc(NC(=O)O[C@H]2[C@H](OC(=O)Nc3ccccc3-c3ccccc3)[C@H](OC(=O)Nc3ccccc3-c3ccccc3)[C@@H](OC)O[C@@H]2CO)c1	-0.841
CC(C)C[C@H]1NC(=O)CNC(=O)[C@@]23C(=O)N[C@@H](Cc4ccccc4)C2[C@H](C)[C@@]2(C)O[C@H]2C3/C=C/C/C=C\CNC1=O (some centres undefined)	-0.469
C=C(/C=C\CNS(=O)(=O)c1ccc(C)cc1)[C@H](O)[C@H]1CCCN1S(=O)(=O)c1ccccc1[N+](=O)[O-]	-0.938
C[C@]1(C(=O)O)c2ccccc2C(=O)N(Cc2cc(C(F)(F)F)cc(C(F)(F)F)c2)[C@H]1c1ccc(CO)cc1	-0.117
COC(=O)C(CC#Cc1ccc2c(c1)[C@]1(C(=O)N2)[C@H](c2ccc(OCCO)cc2)N2[C@H](c3ccccc3)[C@H](c3ccccc3)OC(=O)[C@H]2[C@@H]1C(N)=O)C(=O)OC	-1.12
CN1C(=O)C2C=CC(C(O)c3ccc(I)cc3)N(N(c3ccccc3)c3ccccc3)C2C1=O (centres undefined)	-0.251
COc1ccc([Si](C)(C)[C@@H]2[C@@H](CC(=O)N(CCO)Cc3ccccc3)O[C@]3(C(=O)N(Cc4cccc(I)c4)c4ccccc43)[C@H]2C)cc1	-1.2
COc1ccc([Si](C)(C)[C@H]2[C@H](CC(=O)N3CCC[C@H]3CO)O[C@@]3(C(=O)N(Cc4cccc(N5CCCCC5=O)c4)c4ccccc43)[C@@H]2C)cc1	-0.893
O=C1C2C=CC(C(O)C3CCCCC3)N(Nc3ccccc3F)C2C(=O)N1c1ccccc1 (centres undefined)	-0.224
C=C(COC)/C(=C/C[C@@H](OC(C)=O)c1cccc(OCCO)c1)c1cnc2ccccc2c1	0.0629
COC(=O)C1=CC(c2ccc(CO)cc2)=CC(C2CC2)N(Cc2cc3c(cc2Br)OCO3)C=C1C(=O)OC (centres undefined)	-0.563
O=C/C=C/c1ccc(-c2ccccc2)cc1	-0.853
COc1ccc(C(O)C2C=CC3C(=O)N(C)C(=O)C3N2Nc2ccccc2)cc1 (centres undefined)	-0.176
COCCOC(=O)N1C(=O)[C@@]2(c3cc(C#CCNC(N)=O)ccc31)[C@H](c1ccccc1OCCO)N1[C@H](c3ccccc3)[C@H](c3ccccc3)OC(=O)[C@H]1[C@@H]2C(=O)N1CCCCCCC1	-0.441
CC1C2C(CCCO)=CC(C3C(=O)N(C(N)=O)C(=O)C23)N1Cc1cccc(OC(F)(F)F)c1 (centres undefined)	0.787
CCCC=C(CCC)[C@@H](NC(=O)c1ccc(C(=O)OC)cc1)c1ccc(C(=O)OC)cc1	-0.342
COc1ccc(C#Cc2ccc3c(c2)[C@]2(C(=O)N3)[C@H](c3ccccc3OCCO)N3[C@H](c4ccccc4)[C@H](c4ccccc4)OC(=O)[C@H]3[C@@H]2C(=O)NC[C@H](O)c2ccccc2)cc1	-0.957
C=C(C(=O)CC[C@@H](OC(=O)c1ccccc1-c1ccccc1C(=O)O)c1cccc(OCCO)c1)C(C)C	-0.143
C[C@]1(C(=O)NC2CC2)c2ccccc2C(=O)N(Cc2cc(F)cc(C(F)(F)F)c2)[C@H]1c1ccc(CO)cc1	0.107
C=C(COC)C(=O)CC[C@H](OC(C)=O)c1ccccc1OCCO	-0.699
CCOC(=O)C[C@H]1[C@H](OC(=O)Cc2ccc3c(c2)OCO3)[C@@H](NC(=O)CC(C)C)c2cc(OCCCO)ccc2N1C(=O)c1ccc2ccccc2n1	0.01
O=C1C[C@@](C(=O)NCC(F)(F)F)(c2ccc([N+](=O)[O-])cc2)[C@@H](c2ccc(CO)cc2I)N1CC12CC3CC(CC(C3)C1)C2	-0.9
